Data taken from PubChem BioAssay AID1259421 (Broad Institute, 2018).
Values joined by “and” are separate entries in the source; they are usually repeats but may differ in a detail not shown here. Identical values can stand only once. Among all 6,400 compounds or so, about 610 (9.5%) were called active. Rule as the data show it: active = activity change below about -70%; inconclusive = no clear call, values can overlap the other calls; inactive = above that. Shown is part of a subset that was picked to be rich in actives. Some structures have more than one record in an assay (separate samples or runs), and their calls can disagree.

experiment: Toxoplasma gondii ME49Luc growth in HeLa cells, luciferase, no IFN-y, primary screen (AID 1259421); details: T. gondii ME49Luc in HeLa, 72 h, stronger effect = lower value, concentration not given here

Compound | activity change, negative = inhibition
Cn1cc(C[C@@H](N)C(=O)O)c2ccccc21 | 16% (inactive)
CC(C)(C)NCC(O)COc1cccc2c1CCCC2=O (configuration not stated) | 12.5% (inactive) and -6.73% (inactive)
O=C(O)c1ccc2c(c1)OCO2 | 16% (inactive)
C[C@H]1CNCCCN1S(=O)(=O)c1cccc2cncc(F)c12 | -2.52% (inactive)
CO/N=C(/C(=O)NC1C(=O)N2C(C(=O)O)=C(CSc3nnnn3C)CSC12)c1csc(N)n1 (configuration not stated) | 8.82% (inactive)
COc1cc(NC(=O)Nc2cccc(CNC(=O)O[C@H]3CCOC3)c2)ccc1-c1cnco1 | -79.3% (active)
NC(N)=NCCC[C@@H](N)C(=O)O | 13.4% (inactive)
CNCC(=O)O | -1.68% (inactive)
CCN(Cc1ccccc1)C(=O)Cn1c(=O)n(C)c2cnc(-c3ccccc3)nc21 | 9.96% (inactive)
CCNC(=O)/C=C/c1cccc(Br)c1 | 53.2% (inactive)
CC(Cc1ccccc1)(NC(=O)CN)c1ccccc1 (configuration not stated) | -47.2% (inactive) and 8.98% (inactive)
O=C(O)/C=C/c1ccc(-c2ccc(O)c(C34CC5CC(CC(C5)C3)C4)c2)cc1 | -96.6% (active)
O=C(O)CCc1cc(C(=O)c2ccc(OC3CCCC3)cc2O)ccc1OCc1ccc2c(=O)[nH]oc2c1 | 6.19% (inactive)
CC(=O)OCC(=O)[C@@]12OC3(CCCC3)O[C@@H]1CC1C3CCC4=CC(=O)C=C[C@]4(C)[C@@]3(F)[C@@H](O)C[C@@]12C (some centres not stated) | -7.19% (inactive) and -8.15% (inactive)
CCN(Cc1cccc(S(=O)(=O)O)c1)c1cccc(C(=C2C=CC(=[N+](CC)Cc3cccc(S(=O)(=O)O)c3)C=C2)c2ccc(O)cc2S(=O)(=O)O)c1 | -44.9% (inactive)
COC1C(O)[C@@H](O)C(O)C(O)[C@H]1O (some centres not stated) | 4.8% (inactive)
CC(=O)O[C@H]1CC[C@@]2(C)C(C[C@@H](OC(C)=O)[C@@]3(C)C4=CC(=O)O[C@@H](c5ccoc5)[C@]4(C)CCC23)C1(C)C (some centres not stated) | 15% (inactive)
CC(=O)OCC(=O)[C@H]1CCC2C3CC=C4C[C@@H](O)CC[C@]4(C)C3CC[C@@]21C (some centres not stated) | 7.77% (inactive)
C[C@]12CCC(=O)C=C1CCC1C2[C@@H](O)C[C@@]2(C)C1CC[C@]2(O)C(=O)CO (some centres not stated) | -3.05% (inactive)
CN1CCN(C2=Nc3cc(F)ccc3Cc3ccccc32)CC1 | -3.95% (inactive)
Cc1cc(NC(=O)Nc2ccc(N(C)C)cc2)c2cc(F)cc(F)c2n1 | 31.3% (inactive)
CC(C)(C)C1CCC(CC2C(=O)C(=O)c3ccccc3C2=O)CC1 (configuration not stated) | -75.1% (active)
N[C@@H](CSS(=O)(=O)O)C(=O)O | 14.6% (inactive)
CC[C@@]1(O)C(=O)OCc2c1cc1n(c2=O)Cc2cc3c([N+](=O)[O-])cccc3nc2-1 | -85.8% (active)

Compound | activity change, negative = inhibition
C=C(NC(=O)C(=C)NC(=O)c1csc(C2=N[C@H]3c4csc(n4)[C@H]4NC(=O)c5csc(n5)[C@H]([C@@](C)(O)[C@@H](C)O)NC(=O)[C@H]5CSC(=N5)/C(=C/C)NC(=O)[C@H]([C@@H](C)O)NC(=O)c5csc(n5)[C@]3(CC2)NC(=O)[C@H](C)NC(=O)C(=C)NC(=O)[C@H](C)NC(=O)[C@H](C(C)CC)N[C@@H]2C=Cc3c([C@H](C)O)cc(nc3[C@H]2O)C(=O)O[C@@H]4C)n1)C(N)=O (some centres not stated) | -5.27% (inactive)
COc1cccc2c1C(=O)c1c(O)c3c(c(O)c1C2=O)C[C@@](O)(C(C)=O)C[C@@H]3OC1CC(N)C(O)C(C)O1 (some centres not stated) | -89.8% (active)
C[C@H]1CC2C([C@@H](O)C[C@@]3(C)C2CC[C@]3(O)C(=O)CO)[C@@]2(C)C=CC(=O)C=C12 (some centres not stated) | 5.02% (inactive)
COc1c(O)cc2c(c1O)[C@H]1O[C@H](CO)[C@@H](O)[C@H](O)[C@@H]1OC2=O | -5.41% (inactive)
CC1CCC(C(=O)N(c2cc(C#CC(C)(C)C)sc2C(=O)O)C2CCC(O)CC2)CC1 (configuration not stated) | 16.2% (inactive)
CC(C)(C)CC(C)(C)c1ccc(OCCOCC[N+](C)(C)Cc2ccccc2)cc1 | -84.1% (active) and 4.83% (inactive)
S=P(N1CC1)(N1CC1)N1CC1 | 7.66% (inactive)
COC(=O)Nc1nc2ccc(Sc3ccccc3)cc2[nH]1 | -42.3% (inactive) and -3.74% (inactive) and -73.8% (active)
C=CC(C)(C)c1cc(/C=C/C(=O)c2ccc(O)cc2)c(OC)cc1O | 187% (inactive)
Nc1ncnc2c1C(=O)N(c1ccc(C3CCC(CC(=O)O)CC3)cc1)CCO2 (configuration not stated) | 6.2% (inactive)
O=C(OC1C[C@@H]2CC3C[C@H](C1)N2CC3=O)c1c[nH]c2ccccc12 (some centres not stated) | -0.997% (inactive)
Oc1ccc(-c2nc(-c3ccc(F)cc3)c(-c3ccncc3)[nH]2)cc1 | -91.7% (active) and -92.7% (active)
c1cc(OCCN2CCCCC2)cc(-c2n[nH]c3ccc(-c4ncn[nH]4)cc23)c1 | -32.3% (inactive)
CCOC(=O)c1cnc[nH]1 | 7.3% (inactive)
COc1ccc(-c2cc3c(C)nc(N)nc3n(C3CCC(OCCO)CC3)c2=O)cn1 (configuration not stated) | -79.8% (active)
Nc1ncnc2c1ncn2[C@H]1CC[C@@H](CO)O1 | 1.09% (inactive)
Cn1cnc2cc3c(Nc4cccc(Br)c4)ncnc3cc21 | -18.1% (inactive)
COc1ccc(CCCOC(Cn2ccnc2)c2ccc(OC)cc2)cc1 (configuration not stated) | -72.3% (active)
O=C(O)CC(O)(CC(=O)O)C(=O)O | -79.3% (active)
[O-][NH2+]c1ccc(O)c2ncccc12 | -71.9% (active) and -84.8% (active)
COc1cc2c(cc1OC)C(C(C(=O)N(CCc1ccc(OC)c(OC)c1OC)CCc1ccc(OC)c(OC)c1OC)c1ccccc1)=NCC2 (configuration not stated) | 23.5% (inactive)
CC(=O)[C@@]1(O)CCC2C3C[C@H](C)C4=CC(=O)C=CC4(C)[C@@]3(F)[C@@H](O)C[C@@]21C (some centres not stated) | 10% (inactive) and 7.34% (inactive)
CC(=O)N[C@@H](CSC/C=C(\C)CC/C=C(\C)CCC=C(C)C)C(=O)O | 7.49% (inactive)
CN(C)CCOC(=O)COc1ccc(Cl)cc1 | 4.1% (inactive) and 6.57% (inactive)

Compound | activity change, negative = inhibition
CCOC(=O)c1c(C)[nH]c2ccc3c(c12)CN1CCc2cc(OC)ccc2C1O3 (configuration not stated) | 5.91% (inactive)
O=C1CC[C@@H](C(=O)O)N1 | 4.43% (inactive)
Cc1ccc(C(=O)Nc2ccc(Oc3cc4cnn(C)c4cc3-c3cn[nH]c3)c(F)c2)c(=O)n1-c1ccc(F)cc1 | -82.1% (active)
CNC1CCCN(c2c(F)cc3c(=O)c(C(=O)O)cn(C4CC4)c3c2OC)C1 (configuration not stated) | 0.884% (inactive)
CN1C(=O)C(F)=C[C@]2(C)[C@H]3CC[C@]4(C)[C@@H](C(=O)NCc5nc6ncccc6[nH]5)CC[C@H]4[C@@H]3CC[C@@H]12 | -1.27% (inactive)
CN1CCN(CCCCN2C(=O)CN(/N=C/c3ccc(-c4ccc(Cl)cc4)o3)C2=O)CC1 | 16.2% (inactive)
CCN(CC)CCOc1ccc(/C(=C(\Cl)c2ccccc2)c2ccccc2)cc1 | -69.8% (inactive) and -52.9% (inactive)
CC1(O)C(O)C(CO)OC1n1cnc2c(NC3CCCC3)nc(Cl)nc21 (configuration not stated) | 13.4% (inactive)
NC(=O)C1CSSCCC(=O)NC(CCCCN=C(N)N)C(=O)NCC(=O)NC(CC(=O)O)C(=O)NC(Cc2c[nH]c3ccccc23)C(=O)N2CCCC2C(=O)N1 (configuration not stated) | 1.76% (inactive)
C=C[C@@]1(C)CC(=O)[C@@]2(O)[C@](C)(O1)[C@@H](O)[C@@H](O)C1C(C)(C)CC[C@H](O)[C@@]12C (some centres not stated) | 11.2% (inactive)
OCC1OC2OC3C(CO)OC(OC4C(CO)OC(OC5C(CO)OC(OC6C(CO)OC(OC7C(CO)OC(OC8C(CO)OC(OC1C(O)C2O)C(O)C8O)C(O)C7O)C(O)C6O)C(O)C5O)C(O)C4O)C(O)C3O (configuration not stated) | 1.48% (inactive)
Nc1nccc2c1ncn2[C@@H]1O[C@H](CO)C(O)C1O (some centres not stated) | -4.71% (inactive)
C[C@@H](N)c1ccc(C(=O)Nc2ccnc3[nH]ccc23)cc1 | -3.01% (inactive)
O=C1C(=O)N(Cc2ccc(Cl)c(Cl)c2)c2ccccc21 | 25.2% (inactive) and 12.2% (inactive)
O=C(CCCCCN1C(=O)c2cccc3cccc(c23)C1=O)NO | -90.6% (active)
CCOC(=O)[C@H](CCc1ccccc1)N[C@H]1CCCN2CCC[C@H](C(=O)O)N2C1=O | -4.74% (inactive)
C[C@@H]1O[C@@H](O[C@H]2[C@H](Oc3cc(O)c4c(=O)cc(-c5ccc(O)cc5)oc4c3)O[C@H](CO)[C@@H](O)[C@@H]2O)[C@H](O)[C@H](O)[C@H]1O | 5.34% (inactive)
CCCCNc1ncc(-c2ccc(CN3CCOCC3)cn2)c(NC2CCC(O)CC2)n1 (configuration not stated) | -67.2% (inactive)
CC(=O)Nc1nc(C)c(-c2ccc(Cl)c(S(=O)(=O)NCCO)c2)s1 | -78.9% (active)
CCOCCn1c(C2CCN(CCc3ccc(C(C)(C)C(=O)O)cc3)CC2)nc2ccccc21 | 20.9% (inactive)
O=C1NC(O)CCN1[C@@H]1O[C@H](CO)[C@@H](O)[C@H]1O (some centres not stated) | -5.72% (inactive)
C#C[C@]1(O)CC[C@H]2[C@@H]3CCC4=CCCC[C@@H]4[C@H]3C(=C)C[C@@]21CC | 35.3% (inactive)
CC(C)[C@H](CO)Nc1nc(Nc2cc(N)cc(Cl)c2)c2ncn(C(C)C)c2n1 | -82.6% (active)
COc1ccc(-c2cc(=O)c3c(OC)c(OC)c(OC)cc3o2)cc1OC | -3.44% (inactive)
